A number with no mark means an inactive call. Records with an inconclusive call do not appear. Where a call stands in place of a potency, no number is given. Activity calls are given as the source filed them. Unless noted, calls follow the shape of the dose curve; as a rule, active = well fitted curve in the direction sought with a large enough effect in the repeat runs; inconclusive = weak or mixed curves; inactive = no such curve, though single readings can be large; an effect the other way counts as inactive or inconclusive.
Experiments:
[1] = qHTS assay to identify small molecule antagonists of the estrogen receptor alpha (ER-alpha) signaling pathway using the BG1 cell line in the presence of 0.1 nM 17-beta-estradiol - cell viability counter screen (AID 1259241); conditions: VM7Luc4E2 (BG1) viability, CellTiter-Fluor protease, 22 h, 0.1 nM estradiol agonist added; series mostly up to 92.4 µM; also: nearly all actives have a fitted effect of over 40% in size
How it was run: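 The cell line endogenously expresses full-length ER-alpha and carries four EREs driving luciferase. Cells are cultured 5 days hormone-free, treated 22 hr with compounds and 0.1 nM estradiol, then viability is read by fluorescence.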

[2] = qHTS assay to identify small molecule antagonists of the androgen receptor (AR) signaling pathway using the MDA cell line in the presence of 0.5 nM R1881 - cell viability counter screen (AID 1259242); conditions: MDA-kb2 viability, CellTiter-Fluor protease fluorescence, 16 h; series mostly up to 92.4 µM; also: nearly all actives have a fitted effect of over 45% in size
How it was run: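 Live-cell protease activity was measured by CellTiter-Fluor fluorescence after 30 min. Before that, MDA-kb2 MMTV-luciferase cells had 16 hr at 37C without CO2, exposed to test compounds and 0.5 nM R1881 final.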

[3] = qHTS assay to identify small molecule phospholipidosis (PLD) inducers (AID 1259344; active = well fitted curve in the direction sought with a large enough effect; an effect the other way counts as inactive or inconclusive); conditions: HepG2 phospholipidosis, LipidTOX Red imaging, 24 h; series mostly up to 38.3 µM
How it was run: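 Cells (HepG2, 900 per well) attach for 4 h, receive LipidTOX Red and compound together, incubate 24 h at 37 C, are fixed 30 min with paraformaldehyde/Hoechst, then imaged at one site per well.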

[4] = qHTS assay to identify small molecule HDAC inhibitors (AID 1259364); conditions: HCT-116 HDAC-Glo I/II luminescence, 2 h; series mostly up to 92.4 µM; also: top concentration of the series differs between compounds; nearly all actives have a fitted effect of over 45% in size
How it was run: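 Luminescence read after 30 min room-temperature HDAC-Glo incubation measures cellular class I/II HDAC activity. Compounds were applied for 2 hr at 37 C to HCT-116 wild-type cells seeded the day before.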

[5] = qHTS assay to identify small molecule HDAC inhibitors - cell viability counter screen (AID 1259365); conditions: HCT-116 viability, CellTiter-Glo ATP luminescence, 2 h; series mostly up to 92.4 µM; also: nearly all actives have a fitted effect of over 50% in size
How it was run: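 Viability readout: CellTiter-Glo luminescence. Wild-type HCT-116 cells, 2hr compound treatment following overnight attachment at 37 C.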

[6] = qHTS assay to identify small molecule agonists of the sonic hedgehog signaling (Shh) pathway - cell viability counter screen (AID 1259366); conditions: NIH/3T3 Gli1-Luc viability, CellTiter-Fluor, 24 h; series mostly up to 92.4 µM; also: nearly all actives have a fitted effect of over 50% in size
How it was run: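 Viability measured fluorometrically (CellTiter-Fluor, 1hr, 37C) in 3T3 Gli1-Luc reporter cells after 23hr compound exposure within a 24hr incubation at 37C/5% CO2.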

[7] = qHTS assay to identify small molecule antagonists of the sonic hedgehog signaling (Shh) pathway - cell viability counter screen (AID 1259367); conditions: NIH/3T3 Gli1-Luc viability, CellTiter-Fluor, 24 h; series mostly up to 92.4 µM; also: nearly all actives have a fitted effect of over 55% in size
How it was run: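 Cytotoxicity was assessed in parallel with Shh reporter activity by measuring live-cell protease fluorescence (CellTiter-Fluor) in NIH/3T3 cells stably carrying Gli1-Luc, treated with compound under conditioned medium stimulation for 23 hr plus 1 hr reagent incubation.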

[8] = qHTS assay to identify small molecule agonists of the sonic hedgehog signaling (Shh) pathway (AID 1259368; calls by dose curve;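 also: NIH/3T3-derived 3T3Gli1-Luc cells carrying a stable Gli1-driven firefly luciferase reporter; nearly all actives have a fitted effect of over 15% in size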); conditions: NIH/3T3 Gli1-Luc reporter, luciferase, 24 h, stronger effect = higher value; series mostly up to 92.4 µM
How it was run: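 Luminescence was read after 30 min at room temperature with luciferase reagent. Before that, 3T3Gli1-Luc cells (NIH/3T3 clone, stable Gli1-Luc reporter; 2,000/well) were exposed to compounds for 24 hr at 37C, 5% CO2, compounds being added 4 hr post-plating.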

[9] = qHTS assay to identify small molecule antagonists of the sonic hedgehog signaling (Shh) pathway (AID 1259369; calls by dose curve; also: nearly all actives have a fitted effect of over 45% in size; also: potency is read from the fitted curve at half-maximal effect); conditions: NIH/3T3 Gli1-Luc reporter, Shh antagonist, luminescence 24 h; series mostly up to 92.4 µM
How it was run: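 Antagonist mode: compound added to 3T3 Gli1-Luc cells followed by conditioned-medium stimulation, 24 h at 37 C, 5% CO2. Inhibition taken as loss of Gli1-driven luciferase luminescence.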

[10] = qHTS assay to identify small molecule agonists of the androgen receptor (AR) signaling pathway in the presence of an antagonist - cell viability counter screen (AID 1259379); conditions: MDA-kb2 viability, CellTiter-Fluor, 16 h; series mostly up to 92.4 µM;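 also: MDA-kb2 human breast cancer cells carrying an MMTV luciferase reporter; nearly all actives have a fitted effect of over 25% in size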
How it was run: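 Cytotoxicity counter-screen run in the same wells as the nilutamide-challenged (3.0 µM final) AR agonist assay in MDA-kb2 cells. Compounds tested at 15 concentrations for 16 h, 37 °C without CO2; CellTiter-Fluor fluorescence read.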

[11] = qHTS assay to identify small molecule agonists of the estrogen receptor beta (ER-beta) signaling pathway - cell viability counter screen (AID 1259380); conditions: ER-beta-bla HEK293T viability, CellTiter-Glo luminescence, 16 h; series mostly up to 92.4 µM; also: nearly all actives have a fitted effect of over 30% in size
How it was run: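 Cell viability counter screen: CellTiter-Glo luminescence (30 min, room temperature) measured in the same wells as the beta-lactamase readout, after 16 hr compound exposure at 37C of ER-beta-bla HEK293T cells in 2% charcoal-stripped FBS medium.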

[12] = qHTS assay to identify small molecule antagonists of the estrogen receptor beta (ER-beta) signaling pathway - cell viability counter screen (AID 1259382); conditions: ER-beta-UAS-bla HEK293T viability, CellTiter-Glo luminescence, 16 h; series mostly up to 92.4 µM; also: nearly all actives have a fitted effect of over 55% in size
How it was run: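 Cytotoxicity was measured in the same wells by CellTiter-Glo luminescence after 30 min at room temperature. Cells were ER-beta-bla HEK293T in charcoal-stripped serum, given compound together with 1 nM E2 and incubated 16 h at 37C.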

[13] = biological target: Estrogen receptor beta (Homo sapiens) (UniProt Q92731); assay: qHTS assay to identify small molecule agonists of the estrogen receptor beta (ER-beta) signaling pathway (AID 1259377; active = well fitted activation curve with a large enough effect in the signal ratio in the repeat runs, not every such curve was filed as active; the % refers to the signal ratio); conditions: ER-beta-UAS-bla HEK293T, beta-lactamase FRET ratio, 16 h; series mostly up to 92.4 µM
Sequence of Estrogen receptor beta (Homo sapiens) (Q92731 whole entry, looked up): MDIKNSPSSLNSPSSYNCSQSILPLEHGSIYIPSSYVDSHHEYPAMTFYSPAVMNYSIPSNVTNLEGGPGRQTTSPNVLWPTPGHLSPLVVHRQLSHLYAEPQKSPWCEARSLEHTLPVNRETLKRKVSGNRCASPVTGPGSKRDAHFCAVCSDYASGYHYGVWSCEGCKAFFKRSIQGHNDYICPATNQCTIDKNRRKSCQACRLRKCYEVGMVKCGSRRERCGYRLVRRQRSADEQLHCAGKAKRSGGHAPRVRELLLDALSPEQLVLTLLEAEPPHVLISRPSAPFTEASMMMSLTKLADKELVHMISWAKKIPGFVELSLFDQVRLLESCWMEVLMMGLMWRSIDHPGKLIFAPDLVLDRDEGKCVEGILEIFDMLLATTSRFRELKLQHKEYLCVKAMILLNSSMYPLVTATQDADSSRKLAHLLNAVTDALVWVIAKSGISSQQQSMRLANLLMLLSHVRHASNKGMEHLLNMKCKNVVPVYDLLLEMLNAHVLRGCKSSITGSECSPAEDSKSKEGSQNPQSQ
How it was run: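 A UAS-controlled beta-lactamase reporter in ER-beta-UAS-bla HEK293T cells reports receptor activation. Compounds act for 16 hr at 37C in 2% charcoal-stripped serum, and a FRET substrate is read by fluorescence after 2 hours.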

[14] = biological target: Estrogen receptor beta (Homo sapiens) (UniProt Q92731); assay: qHTS assay to identify small molecule antagonists of the estrogen receptor beta (ER-beta) signaling pathway (AID 1259378; active = well fitted inhibition curve with a large enough effect in the signal ratio in the repeat runs, not every such curve was filed as active; the % refers to the signal ratio); conditions: ER-beta-UAS-bla HEK293T, beta-lactamase FRET ratio, 16 h; series mostly up to 92.4 µM
How it was run: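 ER-beta-UAS-bla HEK293T (GripTite) cells in 2% charcoal-stripped FBS medium were preincubated 6 hr at 37C, dosed with compound, then stimulated with 1 nM E2 (final) for 16 hr; beta-lactamase reporter read by B/G FRET fluorescence after 2 hr substrate loading.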

[15] = biological target: Estrogen receptor (Homo sapiens) (UniProt P03372); assay: qHTS assay to identify small molecule agonists of the estrogen receptor alpha (ER-alpha) signaling pathway in the presence of an antagonist (AID 1259383; calls by dose curve; also: top concentration of the series differs between compounds; nearly all actives have a fitted effect of over 15% in size); conditions: VM7Luc4E2 cells, ERE-luciferase, +ICI-182,780, 22 h; series mostly up to 92.4 µM
Sequence of Estrogen receptor (Homo sapiens) (P03372 whole entry, looked up): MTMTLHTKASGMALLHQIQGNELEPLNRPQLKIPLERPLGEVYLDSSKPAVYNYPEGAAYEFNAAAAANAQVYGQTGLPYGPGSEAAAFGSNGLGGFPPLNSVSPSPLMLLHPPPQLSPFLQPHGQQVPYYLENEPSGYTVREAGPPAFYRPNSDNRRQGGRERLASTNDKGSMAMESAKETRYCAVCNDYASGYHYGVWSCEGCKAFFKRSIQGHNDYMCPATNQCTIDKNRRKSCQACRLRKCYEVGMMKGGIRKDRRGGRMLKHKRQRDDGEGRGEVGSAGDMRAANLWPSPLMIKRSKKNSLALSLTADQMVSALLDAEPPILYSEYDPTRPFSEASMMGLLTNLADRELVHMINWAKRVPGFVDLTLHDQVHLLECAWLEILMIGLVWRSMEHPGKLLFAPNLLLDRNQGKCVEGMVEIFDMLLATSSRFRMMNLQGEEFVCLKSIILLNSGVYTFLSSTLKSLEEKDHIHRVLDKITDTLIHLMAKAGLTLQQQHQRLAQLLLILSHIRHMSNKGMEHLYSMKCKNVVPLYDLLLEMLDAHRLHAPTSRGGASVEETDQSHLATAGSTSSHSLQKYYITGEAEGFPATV
How it was run: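 Agonist-mode confirmation run in the presence of 10.0nM (final) ICI-182,780 antagonist. The reporter was ERE-driven luciferase in VM7Luc4E2 cells, grown in charcoal-stripped serum. Cells were exposed to 15-concentration compound series for 22hr, then ONE-Glo luminescence was read.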

[16] = qHTS assay to identify small molecule agonists or antagonists of the thyroid stimulating hormone receptor (TSHR) signaling pathway - wild type cell line counter screen (AID 1259384; calls by dose curve); conditions: HEK293 wild type, cAMP HTRF counter-screen, stronger effect = higher value; series mostly up to 92.4 µM
How it was run: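 Wild-type HEK293 cells were plated 18 h at 37 C/5% CO2, pin-dosed with compound plus Ro20-1724 medium, held 30 min at room temperature, then given cAMP-d2 and anti-cAMP-cryptate; fluorescence was read after 1 h. Fifteen concentrations, triplicate.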

[17] = biological target: Thyrotropin receptor (Homo sapiens) (UniProt P16473); assay: qHTS assay to identify small molecule antagonists of the thyroid stimulating hormone receptor (TSHR) signaling pathway (AID 1259385; calls by dose curve; also: nearly all actives have a fitted effect of over 20% in size); conditions: TSHR-HEK293 cAMP HTRF, TSH-stimulated antagonist mode; series mostly up to 92.4 µM
Sequence of Thyrotropin receptor (Homo sapiens) (P16473 whole entry, looked up): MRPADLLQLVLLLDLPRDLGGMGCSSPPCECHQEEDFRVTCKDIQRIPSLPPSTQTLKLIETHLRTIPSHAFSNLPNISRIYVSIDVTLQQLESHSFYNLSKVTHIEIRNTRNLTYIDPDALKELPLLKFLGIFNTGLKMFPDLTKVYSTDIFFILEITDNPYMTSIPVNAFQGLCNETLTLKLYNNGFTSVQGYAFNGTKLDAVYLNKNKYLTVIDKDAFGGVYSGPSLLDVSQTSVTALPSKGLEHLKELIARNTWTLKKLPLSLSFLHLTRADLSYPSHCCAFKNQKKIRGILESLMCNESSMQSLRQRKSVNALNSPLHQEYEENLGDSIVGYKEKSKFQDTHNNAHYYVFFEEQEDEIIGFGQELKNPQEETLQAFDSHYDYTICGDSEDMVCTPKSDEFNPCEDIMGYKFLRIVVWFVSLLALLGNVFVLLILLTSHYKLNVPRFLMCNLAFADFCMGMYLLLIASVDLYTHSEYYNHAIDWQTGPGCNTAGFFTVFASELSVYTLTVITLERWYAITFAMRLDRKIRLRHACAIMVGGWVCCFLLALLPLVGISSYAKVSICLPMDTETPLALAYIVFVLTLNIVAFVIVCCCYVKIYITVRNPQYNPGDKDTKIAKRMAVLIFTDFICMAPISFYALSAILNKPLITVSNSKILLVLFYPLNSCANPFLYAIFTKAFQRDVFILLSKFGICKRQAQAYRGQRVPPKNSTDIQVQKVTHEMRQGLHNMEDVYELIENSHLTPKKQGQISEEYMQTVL
How it was run: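 TSHR-HEK293 cells were plated and held 18 h at 37C/5% CO2, then given compound plus Ro20-1724 and stimulated with TSH at 1.5 ng/mL final. After 30 min at room temperature, cAMP was detected with cAMP-d2/anti-cAMP-cryptate (1 h) by fluorescence.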

| Compound | outcome [1] | outcome [2] | outcome [3] | Potency [4] | outcome [5] | Potency [6] | Potency [7] | outcome [8] | Potency [9] | Potency [10] | Potency [11] | outcome [12] | Potency [13] | Potency [14] | outcome [15] | outcome [16] | outcome [17] |
| --- | --- | --- | --- | --- | --- | --- | --- | --- | --- | --- | --- | --- | --- | --- | --- | --- | --- |
| CC(C(=O)O)c1cccc(Oc2ccccc2)c1 (stereo not drawn) | inactive | inactive | inactive | inactive | inactive | inactive | inactive | inactive | inactive | inactive | inactive | inactive | – | – | – | – | – |
| CCN1CCOCC1 | inactive | inactive | – | inactive | inactive | inactive | inactive | inactive | inactive | inactive | inactive | inactive | inactive | inactive | – | – | – |
| O=C(CO)[C@@H](O)[C@H](O)[C@H](O)CO | inactive | inactive | inactive | inactive | inactive | inactive | inactive | inactive | inactive | inactive | inactive | inactive | inactive | inactive | inactive | inactive | inactive |
| COc1cc(C)nc(-n2nc(C)cc2OC)n1 | inactive | inactive | inactive | inactive | inactive | inactive | inactive | inactive | – | inactive | inactive | – | – | – | – | inactive | inactive |
| COc1cc(C(=O)NCc2ccc(OCCN(C)C)cc2)cc(OC)c1OC | inactive | inactive | inactive | inactive | inactive | inactive | inactive | inactive | – | inactive | inactive | inactive | – | – | inactive | inactive | inactive |
| CCCCc1nc(Cl)c(CO)n1Cc1ccc(-c2ccccc2-c2nn[nH]n2)cc1 | inactive | inactive | inactive | inactive | inactive | inactive | inactive | inactive | 596 nM (active) | inactive | inactive | inactive | inactive | inactive | – | – | – |
| Nc1ccn([C@@H]2O[C@H](CO)[C@@H](O)C2O)c(=O)n1 (stereo partly drawn) | inactive | inactive | inactive | inactive | inactive | inactive | inactive | inactive | – | inactive | inactive | inactive | – | – | inactive | – | – |
| CC1=NS(=O)(=O)c2cc(Cl)ccc2N1 | inactive | inactive | inactive | inactive | inactive | inactive | inactive | inactive | – | inactive | inactive | inactive | – | – | inactive | inactive | inactive |

Reference: PubChem BioAssay (Tox21)
